Assay results reported in PubChem BioAssay AID1814 (Broad Institute, 2009).
Among all 300,000 compounds or so, about 22,000 (7.3%) were called active. About 2% were inconclusive and are not listed. Rule as the data show it: active = activity score below about -60%; inconclusive = mostly about -28% to -61%; inactive = positive scores. This excerpt belongs to a sample that is enriched for actives.

Assay: Activators working through SNCA 5'UTR binding (MLPCN) (AID 1814)
Conditions: alpha-synuclein 5'UTR reporter, activators screen; hits give low values; tested at 7.5 µM

Activity score, inactive:
CC1CCCCN1S(=O)(=O)c1ccc(C(=O)Nc2nnc(-c3cccs3)o2)cc1 (stereo unspecified) 89.9%
COc1ccc(Nc2cc(C)nc(-n3nc(C)cc3C)n2)cc1 92.8%
CCC(C)Cn1c(O)cc2nn(-c3nc4ccccc4s3)c(=O)c-2c1C (stereo unspecified) 97.8%
O=C(Nc1nc2ccccc2s1)c1ccc2c(c1)OCO2 53.7%
CCOC(=O)C1=C(CN2CCc3ccccc32)NC(=O)NC1c1ccc(Cl)cc1 (stereo unspecified) 44.8%
CCOc1cc2[nH]c(=S)n(Cc3ccc(C(=O)N4CCN(C)CC4)cc3)c(=O)c2cc1OCC 86.1%

Activity score, active:
CCn1ccnc1CN(C)Cc1nc(-c2ccc3c(c2)OCO3)no1 -80.6%
N=c1c2c3c(sc2nc2n1CCCCC2)CCCC3 -89.5%
O=C(CC1CCCCC1)NCc1ccccc1 -86.3%
O=C(Nc1ccc(Cl)cc1)c1ccsn1 -143%
Cc1csc(NC(=S)Nc2cccc(Cl)c2)n1 -193%
C=CCc1c(C)nc2cc(-c3ccccc3)[nH]n2c1=O -102%
CCOC(=O)c1c(Cc2ccc(Cl)cc2)c[nH]c1C -90.9%
COc1ccc(COC(=O)c2n[nH]c3ccccc23)cc1F -96.4%
Cn1c(=NC(=O)c2cnccn2)sc2ccccc21 -97.9%
CCOc1ccc2cc(C#N)c(SCC(=O)OC)nc2c1 -145%
CC(=O)Oc1ccccc1C(=O)Nc1ncc([N+](=O)[O-])s1 -68.7%
O=C(OCc1ccc(-c2ccccc2)cc1)c1cccc(O)c1 -109%
O=C(COc1ccc2oc3c(c2c1)CCCC3)Nc1ccccn1 -131%
CN(Cc1ccccc1)C(=O)CSc1nc2ccccc2[nH]1 -93.7%
CCOc1ccc2nc(Nc3nc4ccc(NC(C)=O)cc4s3)sc2c1 -88.4%
CCS(=O)(=O)N1Cc2ccccc2CC1C(=O)Nc1nc2ccc(F)cc2s1 (stereo unspecified) -83.8%
Cc1n[nH]c(C)c1S(=O)(=O)N1CCCC(C(=O)Nc2ccc(Br)cc2)C1 (stereo unspecified) -116%
Clc1ccc(Cc2nnc(-c3cccs3)o2)cc1 -116%
O=C(NC1CCCC1)c1cc(-c2ccccc2)on1 -324%
COc1ccccc1-c1cnn2c(N3CCOCC3)cc(C)nc12 -164%
CCCC(=O)Nc1ccc2c(c1)nc1n2CCSC1 -94.7%
COC(=O)c1sc(NC(=O)c2csc3c2CCCC3)nc1C -228%
COc1ccccc1Nc1ncc(C(C)=O)c(C)n1 -80.4%
NC(=O)Cc1ccc2sc(-c3ccccc3)nc2c1 -98.2%
Nc1scc(-c2ccncc2)c1Cl -79.4%
C/C(=N\NS(=O)(=O)c1ccc(Cl)cc1)c1ccc(NC(=O)c2ccco2)cc1 -87.4%
COc1cccc(OCC(=O)Nc2ccccc2C(N)=O)c1 -126%
COc1ccc(C2=NN(C(=O)c3ccccc3C(=O)O)C(c3ccccc3O)C2)cc1 (stereo unspecified) -171%
O=C1/C(=C\Nc2ccccc2)CCN1c1ncccn1 -99.5%
CC(C)c1ccc(NC(=O)Cn2ncc3ccccc32)cc1 -178%
COc1ccc(-c2csc(NC(=O)COC(=O)Cc3ccc(Cl)cc3Cl)n2)cc1 -99.4%
COc1cc2ccccc2cc1C(=O)Nc1ccccc1C -118%
COc1ccc(-n2nc(C(=O)NCC(=O)N3CCN(c4ccccc4OC)CC3)c3ccccc3c2=O)c(OC)c1 -64%
O=C1/C(=C/c2ccc3c(c2)OCO3)CCC/C1=C\c1ccc2c(c1)OCO2 -83.5%
COC(=O)c1ccc2c(C(C)(C)O)c(C(C)(C)O)[nH]c2c1 -87.7%
Cc1ccc(NC(=O)c2oc3ccccc3c2C)c([N+](=O)[O-])c1 -101%
CCOc1ccc(NC(=O)Nc2cc(C)on2)cc1 -128%
O=[N+]([O-])c1cccc(Nc2c3ccccc3nc3ccccc23)c1 -124%
O=C(Nc1cccc(Cl)c1)Nc1ccccc1NS(=O)(=O)c1cccs1 -81.4%
Cc1sc2ncnc(Sc3nc4ccccc4s3)c2c1C -71%
COc1cccc(-c2nn(-c3ccccc3)cc2/C=C(\C#N)C(=O)NCCCn2ccnc2)c1 -65.4%
Cc1ccc(N=C2NC(=O)c3cccc([N+](=O)[O-])c32)cc1 -141%
COCC1CCCN(Cc2nc(-c3ccc4c(c3)OCO4)no2)C1 (stereo unspecified) -62.5%
O=C(NC(=S)Nc1ccc(Cl)cc1Cl)C1CC1 -107%
Cc1cc(NC(=O)COc2ccc(Cl)cc2Cl)n(CCC#N)n1 -122%
Cc1nonc1NC(=O)CSc1nc2ccccc2cc1C#N -91.1%
O=C(Nc1ncccc1O)c1ccc(S(=O)(=O)N2CCCC2)cc1 -67.4%
Cc1ccn2cc(-c3nonc3C)cc2c1 -128%
COc1ccc(/C=N/OCc2ccccc2C#N)c(OC)c1 -182%
CN(C)CCNC(=O)c1[nH]nc2c1CCc1ccccc1-2 -73.6%
Cc1ccc(Cc2nc(-c3cccc(C)c3)no2)cc1 -173%
O=C(O)C1CCN(C(=O)OCc2ccccc2)CC1 -142%
O=C(NCCc1ccccc1)Oc1ccc(Cl)cc1 -107%
Cn1c(CN2CCOCC2)nc2cc(NC(=O)c3ccc(Cl)cc3)ccc21 -163%
COc1ccc2c(Cl)c(C(=O)NCc3ccco3)sc2c1 -164%
COC(=O)C1C(=O)c2c([nH]c(C(=O)OCCSC)c2C)CC1C (stereo unspecified) -117%
CCC(=O)Nc1ccc(C(=O)Nc2cccc(OC)c2)cc1 -74.7%
COC(=O)c1cc(Cl)c(NC(=O)c2ccco2)cc1OC -96%
Nc1[nH][nH]c(=O)c1N=Nc1ccc2c(c1)OCO2 -112%
COc1cccc(OCc2cc(C(=O)N3CCN(C(=O)c4ccco4)CC3)no2)c1 -121%
Cc1cccc(-n2c(C)cc(/C=N\NC(=O)c3cccs3)c2C)c1 -62.2%
COc1ccc(-c2cc(C(=O)NC(Cc3c[nH]c4ccccc34)C(=O)O)c(C)o2)cc1OC (stereo unspecified) -104%
Cc1nc(-c2ccccc2)sc1C(=O)/C=C/c1ccccc1 -83.8%
Cc1cc(C)c2nc3nc(C)cc(C)c3c(N)c2c1 -190%
COc1ccc(-c2csc(NC(=O)COC(=O)c3ccc(Br)o3)n2)cc1 -106%
